Assay results as given in PubChem BioAssay AID1159580 (chemical genetic matrix, 2015).
In all, about 5,500 compounds went through this assay and about 2,000 (36%) were called active. Roughly 18% stayed inconclusive and do not appear here. Rule as the data show it: active = normalized growth mostly below about 0.91 (no sharp cut-off); inconclusive = no clear call, values can overlap the other calls; inactive = mostly above about 0.92. The list shows a part of the results.

Assay: chemical genetic growth profiling, strain panel (AID 1159580);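 also: tested at 20 µM; growth read once vehicle control cultures reached saturation at 30 °C; 1 = growth at the plate median or of vehicle wells; lower values mean less growth of the strain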
Details: S. cerevisiae deletion strains, growth OD

Measured: normalized growth

Cc1nc(N=Nc2ccc(C(=O)O)cc2)c(COP(=O)(O)O)c(C=O)c1O
inactive: locus YAL040C, strain CLN3, stronger effect = lower value 0.978 | locus YCL061C, strain MRC1 (second series), stronger effect = lower value 1.01 | locus YDR150W, strain NUM1, stronger effect = lower value 1.02 | locus YDR363W, strain ESC2, stronger effect = lower value 1 | locus YER002W, strain NOP16, stronger effect = lower value 1.02 | locus YMR263W, strain SAP30, stronger effect = lower value 1.01 | locus YMR307W, strain GAS1, stronger effect = lower value 1.04 | locus YNL128W, strain TEP1, stronger effect = lower value 0.99 | locus YNL175C, strain NOP13, stronger effect = lower value 1.01 | locus YNL197C, strain WHI3, stronger effect = lower value 1.01 | locus YNL224C, strain SQS1, stronger effect = lower value 1.01 | locus YOR083W, strain WHI5 (second series), stronger effect = lower value 1.03 | locus YPL055C, strain LGE1, stronger effect = lower value 1.01 | locus YPL241C, strain CIN2, stronger effect = lower value 1.01

COC(=O)C1=COC(OC2OC(CO)C(O)C(O)C2O)C2C(C)CC(=O)C12O (centres undefined)
inactive: locus YAL021C, strain ccr4, stronger effect = lower value 0.942 | locus YAL026C, strain drs2, stronger effect = lower value 0.994 | locus YAL030W, strain snc1, stronger effect = lower value 0.975 | locus YBL061C, strain skt5, stronger effect = lower value 0.991 | locus YBR009C, strain hhf1, stronger effect = lower value 0.944 | locus YBR023C, strain chs3, stronger effect = lower value 0.986 | locus YBR171W, strain sec66, stronger effect = lower value 0.983 | locus YBR231C, strain swc5, stronger effect = lower value 1.02 | locus YBR279W, strain paf1, stronger effect = lower value 0.995 | locus YCL011C, strain gbp2, stronger effect = lower value 0.982 | locus YCL016C, strain dcc1, stronger effect = lower value 0.978 | locus YCL069W, strain vba3, stronger effect = lower value 0.987 | locus YCR088W, strain abp1, stronger effect = lower value 1 | locus YDL005C, strain med2, stronger effect = lower value 0.986 | locus YDL040C, strain nat1, stronger effect = lower value 0.994 | locus YDR001C, strain nth1, stronger effect = lower value 0.965 | locus YDR069C, strain doa4, stronger effect = lower value 0.985 | locus YDR137W, strain rgp1, stronger effect = lower value 0.982 | locus YDR159W, strain sac3, stronger effect = lower value 1.03 | locus YDR195W, strain ref2 0.989 | locus YDR297W, strain sur2, stronger effect = lower value 0.993 | locus YDR334W, strain swr1, stronger effect = lower value 0.959 | locus YDR335W, strain msn5, stronger effect = lower value 0.994 | locus YDR392W, strain spt3, stronger effect = lower value 0.898 | locus YEL003W, strain gim4, stronger effect = lower value 0.989 | locus YEL037C, strain rad23, stronger effect = lower value 0.984 | locus YEL061C, strain CIN8 (second series), stronger effect = lower value 0.984 | locus YER015W, strain faa2, stronger effect = lower value 0.977 | locus YER016W, strain bim1, stronger effect = lower value 0.985 | locus YER111C, strain swi4, stronger effect = lower value 0.987 | locus YER155C, strain BEM2 (second series), stronger effect = lower value 1.01 | locus YFR010W, strain ubp6, stronger effect = lower value 0.989 | locus YGL167C, strain pmr1, stronger effect = lower value 0.966 | locus YGL173C, strain kem1, stronger effect = lower value 0.997 | locus YGL227W, strain vid30, stronger effect = lower value 0.991 | locus YGL240W, strain doc1, stronger effect = lower value 1.01 | locus YGL253W, strain hxk2, stronger effect = lower value 1.01 | locus YHR013C, strain ard1, stronger effect = lower value 0.953 | locus YHR027C, strain rpn1, stronger effect = lower value 0.967 | locus YHR142W, strain chs7, stronger effect = lower value 0.993 | locus YJL092W, strain hpr5, stronger effect = lower value 0.983 | locus YJL095W, strain BCK1 (second series), stronger effect = lower value 0.982 | locus YJL115W, strain asf1, stronger effect = lower value 0.972 | locus YJL129C, strain trk1, stronger effect = lower value 1 | locus YJL154C, strain vps35, stronger effect = lower value 0.978 | locus YJL164C, strain tpk1, stronger effect = lower value 0.946 | locus YJL166W, strain qcr8, stronger effect = lower value 0.975 | locus YKL160W, strain elf1, stronger effect = lower value 0.979 | locus YKR026C, strain gcn3, stronger effect = lower value 0.986 | locus YKR091W, strain srl3, stronger effect = lower value 0.978 | locus YLL001W, strain dnm1, stronger effect = lower value 1.01 | locus YLL026W, stronger effect = lower value 0.987 | locus YLL041C, strain sdh2, stronger effect = lower value 0.98 | locus YLR027C, strain aat2, stronger effect = lower value 1.01 | locus YLR221C, strain rsa3, stronger effect = lower value 1.03 | locus YLR258W, strain gsy2, stronger effect = lower value 0.993 | locus YLR262C, strain YPT6 (second series), stronger effect = lower value 0.984 | locus YLR320W, strain mms22, stronger effect = lower value 1.03 | locus YLR342W, strain FKS1, stronger effect = lower value 0.999 | locus YLR357W, strain rsc2, stronger effect = lower value 0.975 | locus YLR370C, strain arc18, stronger effect = lower value 1.01 | locus YLR384C, strain iki3, stronger effect = lower value 0.998 | locus YML120C, strain ndi1, stronger effect = lower value 0.955 | locus YMR058W, strain fet3, stronger effect = lower value 0.987 | locus YMR125W, strain sto1, stronger effect = lower value 0.937 | locus YMR129W, stronger effect = lower value 0.975 | locus YMR205C, strain PFK2, stronger effect = lower value 0.945 | locus YMR231W, strain pep5, stronger effect = lower value 0.99 | locus YNL071W, strain lat1, stronger effect = lower value 0.974 | locus YNL209W, strain ssb2, stronger effect = lower value 1 | locus YNL248C, strain rpa49, stronger effect = lower value 1.03 | locus YNL322C, strain KRE1 (second series), stronger effect = lower value 0.978 | locus YNR049C, strain mso1, stronger effect = lower value 0.971 | locus YOR001W, strain rrp6, stronger effect = lower value 1.02 | locus YOR070C, strain gyp1, stronger effect = lower value 0.996 | locus YOR080W, strain dia2, stronger effect = lower value 0.992 | locus YOR083W, strain WHI5, stronger effect = lower value 0.98 | locus YOR106W, strain vam3, stronger effect = lower value 0.94 | locus YOR265W, strain rbl2, stronger effect = lower value 0.999 | locus YOR270C, strain vph1, stronger effect = lower value 1.02 | locus YOR290C, strain snf2, stronger effect = lower value 0.927 | locus YPL051W, strain arl3, stronger effect = lower value 0.999 | locus YPL078C, strain atp4, stronger effect = lower value 0.954 | locus YPL106C, strain sse1, stronger effect = lower value 0.959 | locus YPL240C, strain hsp82, stronger effect = lower value 0.986
